{
  "source": "PubChem BioAssay AID1923",
  "about": "(Vanderbilt High Throughput Screening Facility, 2009)",
  "note": "The source made the active and inactive calls.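 The calls were made as follows: active = compound that boosted calcium signal to a low acetylcholine dose in a dose-dependent way; inactive = the rest.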",
  "data": [
    {"molecular_target": "Muscarinic acetylcholine receptor M4 (Rattus norvegicus) (UniProt P08485)", "sequence (P08485 whole entry, looked up)": "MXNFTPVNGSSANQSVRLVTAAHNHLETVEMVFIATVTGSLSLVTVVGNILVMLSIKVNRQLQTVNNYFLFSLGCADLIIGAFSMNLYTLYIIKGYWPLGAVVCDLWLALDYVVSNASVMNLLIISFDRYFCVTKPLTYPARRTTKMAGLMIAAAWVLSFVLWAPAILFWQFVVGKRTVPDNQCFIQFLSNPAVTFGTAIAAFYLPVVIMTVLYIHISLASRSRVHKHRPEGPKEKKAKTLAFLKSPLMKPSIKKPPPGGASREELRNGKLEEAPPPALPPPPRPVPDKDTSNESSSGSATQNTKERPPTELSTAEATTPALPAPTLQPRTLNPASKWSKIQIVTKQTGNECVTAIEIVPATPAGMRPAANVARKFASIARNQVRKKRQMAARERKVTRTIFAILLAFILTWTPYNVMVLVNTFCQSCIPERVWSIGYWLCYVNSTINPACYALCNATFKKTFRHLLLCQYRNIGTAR", "assay": "potentiation of acetylcholine response at rM4 – cell-based, analogs, calcium mobilization, Gqi5, SAR follow-up (AID 1923)", "settings": "CHO-K1 rM4/Gqi5, calcium mobilization Fluo-4, ACh EC20", "values": [
      {"smiles": "COc1ccc(CNC(=O)c2sc3nc(OCc4ccncc4)cc(C)c3c2N)cc1", "outcome": "active; fitted 1.97 uM"},
      {"smiles": "COc1ccc(CNC(=O)c2sc3nc(OCCN(C)C)cc(C)c3c2N)cc1", "outcome": "inactive"},
      {"smiles": "CCCOc1cc(C)c2c(N)c(C(=O)NCc3ccc(OC)cc3)sc2n1", "outcome": "inactive"},
      {"smiles": "COc1ccc(CNC(=O)c2sc3nc(OCCCN(C)C)cc(C)c3c2N)cc1", "outcome": "inactive"},
      {"smiles": "COc1ccc(CNC(=O)c2sc3nc(OCc4cccnc4)cc(C)c3c2N)cc1", "outcome": "active; fitted 2.21 uM"},
      {"smiles": "Cc1cc(OCCN2CCOCC2)nc2sc(C(=O)NC(C)(C)C)c(N)c12", "outcome": "active; fitted 8.73 uM"},
      {"smiles": "Cc1cc(OCCN2CCOCC2)nc2sc(C(=O)Nc3ccccc3)c(N)c12", "outcome": "active; fitted 5.81 uM"},
      {"smiles": "COc1ccc(CNC(=O)c2sc3nc(OCCN4CCOCC4)cc(C)c3c2N)cc1", "outcome": "active; fitted 6.47 uM"},
      {"smiles": "Cc1cc(OCc2ccncc2)nc2sc(C(=O)NCc3cc(F)ccc3F)c(N)c12", "outcome": "active; fitted 1.58 uM"},
      {"smiles": "CCCCCOc1cc(C)c2c(N)c(C(=O)NCc3ccc(OC)cc3)sc2n1", "outcome": "inactive"},
      {"smiles": "COCCCNC(=O)c1sc2nc(OCCN3CCOCC3)cc(C)c2c1N", "outcome": "active; fitted 6.25 uM"},
      {"smiles": "Cc1cc(OCc2ccccn2)nc2sc(C(=O)NCc3cc(F)ccc3F)c(N)c12", "outcome": "inactive"},
      {"smiles": "COc1ccc(CNC(=O)c2sc3nc(OC(C)C)cc(C)c3c2N)cc1", "outcome": "inactive"},
      {"smiles": "COc1ccc(CNC(=O)c2sc3nc(OCc4ccccn4)cc(C)c3c2N)cc1", "outcome": "active; fitted 1.77 uM"},
      {"smiles": "COc1ccc(CNC(=O)c2sc3nc(OCC4CCCN(C)C4)cc(C)c3c2N)cc1", "note": "(configuration not stated)", "outcome": "inactive"},
      {"smiles": "Cc1cc(OCCCN(C)C)nc2sc(C(=O)NC3COC3)c(N)c12", "outcome": "active; fitted 2.58 uM"},
      {"smiles": "Cc1cc(OCCCN(C)C)nc2sc(C(=O)NCc3cc(F)ccc3F)c(N)c12", "outcome": "active; fitted 2.75 uM"},
      {"smiles": "COc1ccc(CNC(=O)c2sc3nc(OCCN4CCCC4)cc(C)c3c2N)cc1", "outcome": "active; fitted 8.24 uM"},
      {"smiles": "Cc1cc(OCc2ccncc2)nc2sc(C(=O)NCc3cccc(F)c3F)c(N)c12", "outcome": "active; fitted 1.61 uM"},
      {"smiles": "Cc1cc(OCCN2CCOCC2)nc2sc(C(=O)NC3COC3)c(N)c12", "outcome": "active; fitted 7.42 uM"},
      {"smiles": "Cc1cc(OCCN2CCOCC2)nc2sc(C(=O)NC(C)C)c(N)c12", "outcome": "active; fitted 7.15 uM"},
      {"smiles": "Cc1cc(OCc2ccccn2)nc2sc(C(=O)NCc3cccc(F)c3F)c(N)c12", "outcome": "active; fitted 5.4 uM"}
    ]}
  ]
}
